Usually AC50 stands for the midpoint of the concentration-response curve, whichever way the signal moves.

Molecules are shown by their SMILES. Several values for one entry are separate records, joined by “and”; a condition that tells them apart may be missing. Equal values may be shown once. Inconclusive results are not listed. Activity calls are given as the source filed them. Rule for the calls: active = hit-call score of the fitted dose curve at least 0.9, where 1 is the maximum; inconclusive = response in the unintended direction; inactive = score below 0.9.

human Fibroblast Growth Factor Receptor 1 (FGFR1), FGFR1 (gene 2260), sequence (P11362 whole entry, looked up): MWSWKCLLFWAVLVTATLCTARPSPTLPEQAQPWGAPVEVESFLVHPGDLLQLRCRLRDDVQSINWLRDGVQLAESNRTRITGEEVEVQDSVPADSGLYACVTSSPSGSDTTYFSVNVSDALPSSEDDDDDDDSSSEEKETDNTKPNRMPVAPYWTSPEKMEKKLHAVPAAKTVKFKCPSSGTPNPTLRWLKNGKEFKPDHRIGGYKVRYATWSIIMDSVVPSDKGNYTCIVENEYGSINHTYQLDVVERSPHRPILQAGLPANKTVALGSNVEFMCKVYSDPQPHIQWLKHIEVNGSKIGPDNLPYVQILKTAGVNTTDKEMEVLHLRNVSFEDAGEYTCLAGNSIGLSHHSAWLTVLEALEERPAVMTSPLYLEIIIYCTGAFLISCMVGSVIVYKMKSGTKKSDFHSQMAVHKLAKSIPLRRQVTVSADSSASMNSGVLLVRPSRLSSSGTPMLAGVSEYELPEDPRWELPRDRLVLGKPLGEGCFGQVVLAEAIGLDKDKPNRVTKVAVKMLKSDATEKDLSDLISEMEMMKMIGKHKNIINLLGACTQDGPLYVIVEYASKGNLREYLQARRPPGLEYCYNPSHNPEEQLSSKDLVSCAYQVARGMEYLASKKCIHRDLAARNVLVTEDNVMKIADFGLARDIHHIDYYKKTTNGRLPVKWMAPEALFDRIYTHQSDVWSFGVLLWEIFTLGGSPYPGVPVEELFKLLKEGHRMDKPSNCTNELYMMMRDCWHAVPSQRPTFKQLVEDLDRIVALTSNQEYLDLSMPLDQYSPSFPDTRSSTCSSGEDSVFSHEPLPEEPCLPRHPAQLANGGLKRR

The target of this test is human Fibroblast Growth Factor Receptor 1 (FGFR1), FGFR1 (gene 2260) (UniProt P11362). The test is described as follows: NVS_ENZ_hFGFR1: NovaScreen (NVS) Enzymatic Assay for human Fibroblast Growth Factor Receptor 1 (FGFR1) (AID 2283159).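 For AC50: hits lower the signal so potencies describe inhibitors of the kinase.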 The procedure:
NVS_ENZ_hFGFR1 is a biochemical, single-readout assay that uses extracted gene-proteins in a cell-free assay. Measurements were taken 1 hour after chemical dosing in a 384-well plate.NVS_ENZ_hFGFR1 is one of one assay component(s) measured or calculated from the NVS_ENZ_hFGFR1 assay. It is designed to make measurements of enzyme activity, a form of enzyme reporter, as detected with fluorescence intensity signals by Fluorescence and electrophoretic mobility shift technology.Data from the assay component NVS_ENZ_hFGFR1 was analyzed into 1 assay endpoint. This assay endpoint, NVS_ENZ_hFGFR1, was analyzed in the positive analysis fitting direction relative to DMSO as the negative control and baseline of activity. Using a type of enzyme reporter, loss-of-signal activity can be used to understand changes in the enzymatic activity as they relate to the gene FGFR1. Furthermore, this assay endpoint can be referred to as a primary readout, because this assay has produced multiple assay endpoints where this one serves a enzymatic activity function. To generalize the intended target to other relatable targets, this assay endpoint is annotated to the kinase intended target family, where the subfamily is receptor tyrosine kinase.
Binding assays used specific radioligands (tritiated, iodinated) with non-radioactive competitive displacement ligands in agonist or antagonist protocols (as indicated) and various reference compounds and inhibitors to titrate specific binding to receptors and transporters. Most enzyme assays (CYPs, kinases, phosphatases, proteases, HDACs) used recombinant protein and specific substrates (fluorescence mostly, some colorimetric and radioactive) and inhibitors, followed by a biochemical separation of substrate and product. All assays for the biochemical HTS were initially run in duplicate at a single concentration (10 uM for CYP450 assays and 25 uM for all others). […] Each assay was run with positive and negative controls, and concurrent controls on every plate. The follow-up (secondary) screen tested active chemical-pairs in concentration series, as well as a few additional assays not tested in the primary screen, some selected negative inactives, and several cases re-run in the concentration series for confirmatory purposes.
`NC(=NCCCCCCN=C(N)/N=C(\N)Nc1ccc(Cl)cc1)/N=C(\N)Nc1ccc(Cl)cc1`: the AC50 was 11.8 µM (active).

For `Cc1c(-c2cccnc2)c2ccccc2n1CCCCC(=O)O`, the outcome was inactive.

With `CCC(C)N(C)C(=O)c1cc2ccccc2c(-c2ccccc2Cl)n1` (stereo not given), the compound was classed as inactive.

In the case of `N=C(N)c1ccc(OCCCCCOc2ccc(C(=N)N)cc2)cc1`, the compound was called inactive.

Regarding `CC(C)=CCC/C(C)=C\CO`, the call was inactive.

Turning to `O=C(c1ccc(O)cc1O)c1ccc(O)cc1O`, the AC50 was 25 µM (active).

As for `O=C(O)c1cccc(C[C@@H]2COc3ccc(OCc4nc5cc(F)ccc5s4)cc3[C@@H]2O)c1`, the compound was classed as inactive.

As for `CCCCCCCCN(C)CCCCCCCC`, the AC50 was 36.1 µM (active).

Consider `Clc1cc(Cl)c2c(c1)N=C1CCCCCN1C2`, for which the result was inactive.

As for `COCCO`, the outcome was inactive.

`CCCCCCC(=O)O`: the result was inactive.

Regarding `COCC(C)OCC(C)OCC(C)O` (stereo not given), the compound was classed as inactive.

Consider `O=C(O)Cc1cc(I)c(Oc2cc(I)c(O)c(I)c2)c(I)c1`, for which the call was inactive.

For `CC(C)NCC(O)c1ccc(O)c(O)c1` (stereo not given), the compound was called inactive.

Consider `CCc1c(C(=O)NN2CCCCC2)nn(-c2ccc(Cl)cc2Cl)c1-c1ccc(Br)cc1`, for which the result was inactive.

Take `O=C(OCCOCCOC(=O)c1ccccc1)c1ccccc1`: the result was inactive.

As for `CCN(CC)C(=O)c1cc(S(=O)(=O)Cc2ccccc2)c(N2CCC(c3ccccc3)CC2)cc1N(CC)CCN(C)C`, the outcome was inactive.

With `Oc1ccc(C(c2ccc(O)cc2)C(Cl)(Cl)Cl)cc1`, the concentration at half-maximal activity (AC50) is 33.1 µM (active).

For `CCN(CC)CCNc1ccc(CNC=O)c2sc3ccc(OC)cc3c(=O)c12`, the call was inactive.

With `O=C(Oc1ccccc1)c1cccc(C(=O)Oc2ccccc2)c1`, the result was inactive.

Regarding `CC(C)CCCCCCc1ccc(O)cc1`, the compound was classed as inactive.

For the compound `CNC(=O)[C@H]1O[C@@H](n2cnc3c(NCc4cc(Cl)ccc4OCc4cc(C)no4)ncnc32)[C@H](O)[C@@H]1N`, the result was inactive.

With `NC(=O)N(O)[C@@H]1C=C[C@H](Oc2cccc(Oc3ccc(F)cc3)c2)C1`, the compound was classed as inactive.

For the compound `CC(C)(c1ccc(O)cc1)c1ccc(O)cc1`, the compound was called inactive.

Take `CCCCCCCC(=O)O`: the compound was called inactive.

On to `CCc1cccc(CC)c1N`, for which the compound was classed as inactive.

On to `Cc1cn([C@H]2C[C@H](N=[N+]=[N-])[C@@H](CO)O2)c(=O)[nH]c1=O`, for which the compound was called inactive.

With `CCOC(=O)c1ccc(O)cc1`, the result was inactive.

In the case of `COCc1nnc(-c2ccc[n+]([O-])c2)n1-c1c(Cl)c(Cl)cc2[nH]c(=O)c(=O)[nH]c12`, the compound was classed as inactive.

Turning to `Clc1nc(Cl)c(Cl)c(Cl)c1Cl`, the compound was classed as inactive.

Regarding `Nc1ccc(S(=O)(=O)c2ccc(N)cc2)cc1`, the call was inactive.

On to `Oc1ccc2c(c1)-c1ccccc1C2`, for which the AC50 was 32.7 µM (active).

For `O=C(O)c1cc(N=Nc2ccc(S(=O)(=O)Nc3ccccn3)cc2)ccc1O`, the result was inactive.

In the case of `S=C(S)NCCNC(=S)S.[Mn+2].[S-]C([S-])=NCCN=C([S-])[S-].[Zn+2]`, the AC50 was 9.75 µM (active) and 926 nM (active) and 5.66 µM (active).

`O=c1[nH]cnc2c1ncn2[C@H]1CC[C@@H](CO)O1`: the compound was classed as inactive.

As to `O=C(O)C1(C(=O)Nc2ccc(Cl)cc2Cl)CC1`, the AC50 is 18.3 µM (active).

`N#CCCCCC#N`: the outcome was inactive.

Regarding `O=C(NO)C1(NS(=O)(=O)c2ccc(Oc3ccc(F)cc3)cc2)CCOCC1`, the outcome was inactive.

Turning to `O=C(O)c1ccc2c(c1)nc(C(=O)NC1CCN(C3CC3)CC1)n2Cc1cc(-c2ccc(Cl)s2)on1`, the result was inactive.

`c1cc(-c2ccncc2)ccn1`: the compound was called inactive.

Source of the values: PubChem BioAssay (EPA / NIEHS).
